Screening data as filed in PubChem.
Rows were chosen to be rich in hits. Some 0.81% of all compounds tested hit in one or more screens of this group.
RE007 growth inh: qHTS Assay for Inhibitors of the HIV-1 protein Vpr. S. pombe RE007 Vpr strain, BacTiter-Glo ATP luminescence, 24 h. Potency, µM (highest dose often 92.2 µM), without a hit: top-dose activity change, negative = less growth, hits mostly inhibitors. 360,000 compounds, 0.21% hits. AID 651644, 2012; active = well fitted falling curve with a large enough effect; inconclusive = small, poorly fitted or top-dose-only effect; inactive = no such curve, though single readings can be large or run the other way; note: % is set by controls: 0 for no effect and ±100 for the full control effect; nearly all actives have a fitted effect of over 50% in size
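Fission yeast strain RE007, carrying one chromosomally integrated HIV-1 vpr copy, was seeded at OD 0.01 in PMG+AL medium with 23 nL pinned compound. After 24 h at 30 °C and 99% humidity, viability was read by BacTiter-Glo luminescence.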
AMA1-RON2 inh: qHTS for Inhibitors of AMA1-RON; Towards Development of Antimalarial Drug Lead: Primary Screen | Plasmodium falciparum AMA1 (3D7) - RON2 peptide interaction | AlphaScreen AMA1-biotinylated RON2 peptide binding | Potency, µM (top dose mostly 58.2 µM), for inactives: at the top dose activity change, negative = inhibition, usual class: inhibitors | 360,000 compounds, 0.2% hits;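 note: 0% = vehicle wells and -100% = peptide control; nearly all actives have a fitted effect of over 45% in size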
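AMA1 (3D7) with his tag at 25 nM final met compounds first, then biotinylated RON2 peptide at 25 nM; detection used donor plus acceptor beads, 10 µg/mL apiece, read by AlphaScreen after 30 min at room temperature.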
TbPYK inhibitor: qHTS of Trypanosoma Brucei Inhibitors; AID 624173, 2012; Potency, µM (doses to about 76.8 µM), without a hit: at the highest dose activity, negative = inhibition, usual class: inhibitors; TbPYK enzyme, Kinase-Glo Plus ATP luminescence, 45 min; 410,000 compounds, 0.12% hits; note: % is set by controls: 0 for no effect and ±100 for the full control effect; nearly all actives have a fitted effect of over 50% in size
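TbPYK + substrate in 50 mM TEA pH 7.2, 100 mM KCl, 10 mM MgCl2, 0.05% BSA, 0.01% Tween-20; cpd pinned; ADP 130 uM final; 45 min RT; Kinase-Glo Plus 10 min; luminescence endpoint.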
LmPK inh: qHTS Assay for Inhibitors of Leishmania Mexicana Pyruvate Kinase (LmPK); Q27686; purified LmPK, Kinase-Glo ATP luminescence, 1 h; Potency, µM (doses to about 57.5 µM), inactives show at the highest dose activity change, negative = inhibition, hits mostly inhibitors; 290,000 compounds, 0.37% hits; AID 1721, 2009; note: % is set by controls: 0 for no effect and ±100 for the full control effect
Target sequence (Q27686 whole entry, looked up): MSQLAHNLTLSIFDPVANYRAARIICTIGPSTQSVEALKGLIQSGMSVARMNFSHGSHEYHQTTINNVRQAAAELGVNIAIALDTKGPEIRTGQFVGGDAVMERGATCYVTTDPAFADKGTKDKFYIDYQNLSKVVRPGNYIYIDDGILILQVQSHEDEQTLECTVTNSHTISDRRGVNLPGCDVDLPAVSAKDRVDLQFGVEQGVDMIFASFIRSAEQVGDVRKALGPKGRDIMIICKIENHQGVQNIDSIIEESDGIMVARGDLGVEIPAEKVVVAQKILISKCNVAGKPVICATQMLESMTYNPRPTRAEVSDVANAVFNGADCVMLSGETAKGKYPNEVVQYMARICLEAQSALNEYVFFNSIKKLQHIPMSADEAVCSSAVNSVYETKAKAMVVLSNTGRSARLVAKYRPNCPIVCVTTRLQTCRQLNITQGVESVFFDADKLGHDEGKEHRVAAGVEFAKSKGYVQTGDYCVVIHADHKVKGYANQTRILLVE
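qHTS format; LmPK 0.1 nM; substrates PEP 0.5 mM and ADP 0.1 mM. One-hour room-temperature incubation, then coupled luciferase luminescence; 0.5 nM enzyme wells mark activation.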
SARS PLP yeast: qHTS of Yeast-based Assay for SARS-CoV PLP; S. cerevisiae expressing SARS-CoV PLpro, growth rescue; 330,000 compounds, 0.19% hits; Potency, µM (series often up to 32.9 µM), for the others: top-dose activity, positive = growth rescue, most hits filed as activators; calls by dose curve; note: 0% is about no effect; nearly all actives have a fitted effect of over 55% in size
Numbers without * were called inactive; ? = inconclusive; nt = not tested or not shown; [ ] = remark or other dose. Unless noted, calls come from the whole dose curve; as a rule, active = well fitted curve in the direction sought with a large enough effect; inconclusive = small, poorly fitted or top-dose-only effect, or another doubt; inactive = no such curve, though single readings can be large; an effect the other way counts as inactive or inconclusive. Potency is the fitted concentration of half-maximal effect.

SMILES | RE007 growth inh | AMA1-RON2 inh | TbPYK inhibitor | LmPK inh | SARS PLP yeast
Cn1c(=O)c2c(nc(SCC(=O)O)n2Cc2cc3c(cc2Cl)OCO3)n(C)c1=O | 2% | -4% | 25µM* | -8% | 8%
Oc1ccc(C[C@H]2NCCc3cc(O)c(O)cc32)cc1O | -12% | 2.5µM* | 11% | ? | -3%
Cc1csc(NC(=O)c2ccc(C(=O)Nc3nc(C)cs3)cc2)n1 | nt | nt | nt | -25% | -1%
COC(=O)C1[C@@H](OC)C(OC(=O)COc2ccc(OC)cc2)C[C@@H]2CN3CCc4c([nH]c5cc(OC)ccc45)[C@H]3C[C@H]12 (some centres not stated) | nt | nt | 3% | nt | nt
Cc1cc(C)n2c(=S)[nH]nc2n1 | 5% | 28% | 10µM* | 1% | 12%
COC(=O)C1=C(C)N(Cc2ccccc2)C(=NCc2ccco2)N[C@H]1c1ccc(Br)cc1 | nt | nt | nt | -8% | nt
O=S(=O)(Nc1ccc2ccccc2n1)c1ccccc1 | -4% | 3% | 11% | -1% | -3%
CCn1c(CN2CCN(c3ccc(Cl)cc3)CC2)nc2ccccc21 | 0%[3.69 µM] | 7% | nt | -1% | 26%
COc1ccccc1-n1c(-c2ccc(NS(C)(=O)=O)cc2)n[nH]c1=S | 0% | 3% | ? | 7.9µM* | 4%
CCc1cccc(NC(=O)CCCn2c(=O)[nH]c3ccsc3c2=O)c1 | 3% | -1% | -4% | -3% | -2%
COc1ccc(N2C(=O)CC(Sc3n[nH]c(-c4ccccc4)n3)C2=O)cc1 (configuration not stated) | 18µM* | 57% | -20% | 11% | -4%
CCc1nnc(SCC(=O)N2CCCc3ccccc32)nc1CC | 0% | -19% | 2% | 1% | 1%
COc1ccc(-n2c(-c3ccc(C(C)(C)C)cc3)n[nH]c2=S)c(OC)c1 | -25% | 95% | ? | nt | nt
COc1ccccc1Cc1c(C(C)(C)C)nc2c3ccccc3ccn12 | ? | -9% | -5% | nt | nt
CC(=C/c1ccco1)/C=N/N1CCN(c2ccccc2)CC1 | 0%[3.69 µM] | 1% | nt | 16µM* | -8%
CCCC(=O)O[C@]1(C(=O)COC(C)=O)CC[C@H]2C3C[C@H](F)C4=CC(=O)C=CC4(C)[C@@]3(F)[C@@H](O)CC21C (some centres not stated) | nt | nt | 4% | nt | nt
COc1ccc(C(c2c(C)[nH]n(-c3ccccc3)c2=O)c2c(C)[nH]n(-c3ccccc3)c2=O)cc1OC | 7% | -27% | -4% | 2% | 13µM*
COc1ccc(Oc2ncc3nc(-c4ccc(Cl)cc4)c(=O)n(C)c3n2)cc1 | nt | nt | 2% | nt | nt
COc1ccc(Nc2nc(N3CCCC3)c3ccccc3n2)cc1 | 42% | ? | -4% | -9% | -3%
CCOc1ccc(N2C(=O)CC(N3CCC(O)(c4ccc(Br)cc4)CC3)C2=O)cc1 (configuration not stated) | 35µM* | 14% | 2% | 5% | -33%
COc1cccc(CSc2nc3ccncc3[nH]2)c1 | ? | 4% | -5% | 25µM* | -1%
CNC(=O)Oc1cccc(-c2cn3cc(Cl)ccc3n2)c1 | ? | -5% | -23% | 14µM* | -27%
COc1cccc(/C=N/Nc2nccnc2Cl)c1O | 35µM* | -32% | ? | 10µM* | -6%
c1ccc(-c2nc(N3CCOCC3)s[n+]2-c2ccccc2)cc1 | nt | 5% | 2.5µM* | -19% | -12%
CCN(CC)c1ccc(/C=N/NC(=O)c2cccc(S(=O)(=O)N3CCOCC3)c2)c(O)c1 | 8% | 41% | 3% | 1% | 8%
SMILES | RE007 growth inh | AMA1-RON2 inh | TbPYK inhibitor | LmPK inh | SARS PLP yeast
COC1=C(Nc2ccc(C)cc2)C(=O)c2ccccc2C1=O | ? | 10µM* | -5% | -13% | -24%
O=C1NC(=S)S/C1=C\C=C\c1ccc([N+](=O)[O-])o1 | 40µM* | -21% | -19% | -13% | -22%
C=CC[n+]1ccc(/C=C2\C=Cc3cc(C)ccc3N2CC)c2ccccc21 | 32µM* | ? | -34% | ? | -39%
O=C1CC(c2ccccc2)Cc2[nH]c(=O)c(-c3nc(-c4ccc(Cl)c(Cl)c4)cs3)cc21 (configuration not stated) | nt | nt | 3% | nt | nt
COCCCN1C(=O)C(CC(=O)NCC2CCCCC2)CC(C(=O)N2CCOCC2)=C1C (configuration not stated) | 6% | -8% | -9% | nt | nt
N/C(=N\OC(=O)c1ccc(Cl)cc1Cl)c1ccccc1 | -23% | 54% | ? | 11µM* | -5%
CSC1=NSC2=NC(=O)/C(=C\c3coc4ccccc4c3=O)C(=N)N12 | 28µM* | 14% | -8% | 5% | -100%
COc1cccc(N2CCN(C3CC(=O)N(c4ccc(Cl)c(Cl)c4)C3=O)CC2)c1 (configuration not stated) | 35µM* | -20% | 1% | -4% | -25%
COc1ccc(C(=O)NC(c2ccc(Cl)cc2)c2cc(Cl)c3cccnc3c2O)cc1 (configuration not stated) | nt | nt | -6% | nt | nt
Cc1ncc(C[n+]2csc(CCOP(=O)(O)OP(=O)(O)O)c2C)c(N)n1 | nt | nt | 0% | nt | nt
CCc1nc2c(OCC3CCCCC3)cccn2c1N(C=O)Cc1ccc(OC)cc1 | -19%[18.4 µM] | -11% | 2% | nt | nt
CCOC(=O)c1noc2ncnc(Nc3cc(Cl)c(OC)cc3OC)c12 | nt | nt | -9% | nt | nt
CN(C)c1ccc(N=Cc2cccn2C)cc1 | -18% | 22µM* | -10% | -7% | -8%
CCOC(=O)N/N=C/c1ccc(N(CC)CC)cc1O | -10% | 42%[2.32 µM] | 3% | 1% | -21%
O=C(CN1CCCCCCC1)N/N=C/c1ccc([N+](=O)[O-])o1 | -6% | 10µM* | -1% | -2% | -1%
Cc1csc(NC(=O)c2cn3ccccc3n2)n1 | ? | 74% | ? | 14µM* | -17%
O=C1C(c2ccc(F)cc2)N(CCc2ccccc2)C(=O)CN1C1CCCCC1 (configuration not stated) | nt | nt | 2% | nt | nt
C(=N\c1nc2ccccc2n1CCN1CCCCC1)/c1cccs1 | -3% | -20% | -1% | -2% | -6%
Cc1cccc(C)c1Nc1nc2ccccc2o1 | 14% | -6% | 0% | 1% | -1%
O=C(COc1ccc(Cl)cc1)OCCNC12CC3CC(CC(C3)C1)C2 | nt | nt | -9% | nt | nt
Cc1ccc(C(=O)O/N=C(\N)c2nonc2N)cc1 | ? | 4% | ? | 4µM* | -12%
